Data taken from PubChem BioAssay AID652197 (Broad Institute, 2013).
Where “and” joins values, the source holds several entries; their conditions need not be identical. Equal entries are not always repeated. Among all 340,000 compounds or so, about 500 (0.15%) were called active.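 Rule for the calls: active = mean replicate inhibition of at least 30%, or all replicates individually reaching that 30% level; inactive = mean below 30% and not every replicate reaching it.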 Many of the other results were omitted from the sample, so actives are more common in it than they were.

molecular target: Endoplasmic reticulum aminopeptidase 1 (Homo sapiens) (UniProt Q9NZ08); test: human ERAP1 aminopeptidase inhibitors, primary screen, biochemical, single point, plate reader (AID 652197); settings: recombinant ERAP1, Leu-AMC fluorescence, 60 min; at 10.7 µM; stronger effect = higher value;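 note: 0% = neutral control wells and 100% = L-leucinethiol positive control wells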
Sequence (Q9NZ08 whole entry, looked up): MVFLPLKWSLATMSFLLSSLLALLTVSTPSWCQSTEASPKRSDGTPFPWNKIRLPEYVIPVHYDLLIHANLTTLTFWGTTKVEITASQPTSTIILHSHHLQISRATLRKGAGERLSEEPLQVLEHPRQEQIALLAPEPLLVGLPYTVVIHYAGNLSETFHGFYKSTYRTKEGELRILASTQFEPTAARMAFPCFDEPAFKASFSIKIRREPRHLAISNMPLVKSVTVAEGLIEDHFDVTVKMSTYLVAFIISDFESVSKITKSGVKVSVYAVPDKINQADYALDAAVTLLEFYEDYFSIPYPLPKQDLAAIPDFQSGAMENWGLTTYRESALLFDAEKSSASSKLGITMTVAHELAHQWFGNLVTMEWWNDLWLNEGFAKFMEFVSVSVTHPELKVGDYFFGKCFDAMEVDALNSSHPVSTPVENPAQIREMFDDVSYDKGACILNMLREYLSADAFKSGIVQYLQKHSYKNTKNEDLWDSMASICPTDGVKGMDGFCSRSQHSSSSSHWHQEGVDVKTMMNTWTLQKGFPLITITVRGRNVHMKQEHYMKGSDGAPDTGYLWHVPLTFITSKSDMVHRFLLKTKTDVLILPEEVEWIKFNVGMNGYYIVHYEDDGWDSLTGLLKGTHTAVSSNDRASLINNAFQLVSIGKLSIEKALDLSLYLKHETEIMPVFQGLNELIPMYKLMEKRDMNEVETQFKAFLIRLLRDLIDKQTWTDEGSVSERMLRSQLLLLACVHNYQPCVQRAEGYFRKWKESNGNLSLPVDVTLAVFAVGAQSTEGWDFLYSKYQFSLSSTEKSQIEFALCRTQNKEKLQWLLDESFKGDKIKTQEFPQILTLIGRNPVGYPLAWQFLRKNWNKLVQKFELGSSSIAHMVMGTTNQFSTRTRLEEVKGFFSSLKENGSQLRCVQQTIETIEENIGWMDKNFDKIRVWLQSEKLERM

Row | Compound | inhibition
1 | C[C@@H]1CCCCO[C@@H](CN(C)S(=O)(=O)c2cccs2)[C@H](C)CN([C@H](C)CO)C(=O)c2cc(NC(=O)CCCN(C)C)ccc2O1 | 0.521% (inactive)
2 | CN1C(=O)c2cc(NC(=O)C3CC3)ccc2OC[C@H]2O[C@H](CC(=O)O)CC[C@H]21 | -5.19% (inactive)
3 | CCC(=O)N1CCC2(CC1)CN(S(C)(=O)=O)[C@@H](CO)c1c2c2ccc(OC)cc2n1C | -0.517% (inactive)
4 | CC(=O)NC[C@H]1[C@@H](c2ccc(C#CC(C)C)cc2)[C@@H](CO)N1Cc1ccccn1 | 3.95% (inactive)
5 | CN(C)C(=O)C[C@@H]1C[C@H]2c3cc(NC(=O)Nc4ccccc4F)ccc3O[C@H]2[C@@H](CO)O1 | -1.15% (inactive)
6 | CC(C)NC(=O)N1CCCCN2[C@@H](CO)[C@@H](c3ccc(C#Cc4ccccc4)cc3)[C@@H]2C1 | 0.974% (inactive)
7 | Cc1noc(C)c1S(=O)(=O)Nc1ccc2c(c1)C(=O)N([C@H](C)CO)C[C@H](C)[C@H](CN(C)C(=O)CCC(F)(F)F)OCCCC[C@H](C)O2 | 0.261% (inactive)
8 | CO[C@@H]1CN(C)C(=O)c2ccc(NC(=O)Nc3cc(F)ccc3F)cc2OC[C@@H](C)N(C)C[C@@H]1C | 2.65% (inactive)
9 | O=C(C[C@@H]1C=C[C@H](NC(=O)CN2CCOCC2)[C@@H](CO)O1)NCc1cccc(F)c1 | 0.919% (inactive)
10 | Cc1ccc2nc3c(cc(C(=O)NCCc4ccccc4)c(=N)n3CC3CCCO3)c(=O)n2c1 (stereo unspecified) | -79.5% (inactive)
11 | COCCNC(=O)c1snc2ccc(Cl)cc12 | -4.43% (inactive)
12 | CCCN1C[C@H](C)[C@@H](OC)CN(C)C(=O)c2ccc(NC(=O)C3CCOCC3)cc2OC[C@@H]1C | -1.27% (inactive)
13 | O=C(C[C@H]1CC[C@H]2[C@@H](COC[C@@H](O)CN2Cc2nccs2)O1)NCc1ccccc1Cl | 0.949% (inactive)
14 | C[C@@H]1CN([C@@H](C)CO)C(=O)c2cc(NC(=O)Nc3ccc(F)cc3)ccc2O[C@H]1CN(C)CC1CCCCC1 | -0.385% (inactive)
15 | Cc1cc(=O)oc2c3c(cc(OCC(=O)N[C@H](C(=O)O)c4ccccc4)c12)OC(C)(C)CC3 | 15.5% (inactive)
16 | Cc1c(C)c2c(OCC(=O)N[C@@H](C(=O)O)c3ccccc3)cc3c(c2oc1=O)CCC(C)(C)O3 | 31.7% (active)
17 | O=C(CN1C(=O)NC2(CCCCC2)C1=O)N1CCN(C(=O)c2cccs2)CC1 | 37.4% (active)
18 | C[C@H](CO)N1C[C@H](C)[C@H](CN(C)C(=O)c2ccccc2)OCCCC[C@H](C)Oc2ccc(N(C)C)cc2C1=O | 1.85% (inactive)
19 | COc1ccc2c3c(n(C)c2c1)[C@@H](CO)N(C(=O)CN1CCOCC1)CC31CCN(C(=O)C2CC2)CC1 | -0.976% (inactive)
20 | O=C(c1cccc(F)c1)N1CC[C@@H]2[C@H](CO)Nc3ccc(-c4ccccc4)cc3[C@@H]21 | -0.032% (inactive)
21 | O=C(Nc1cccc(F)c1)N1CC(=O)N2[C@H](C1)[C@H](c1ccc(-c3ccccc3F)cc1)[C@@H]2CO | 0.092% (inactive)
22 | Cc1noc(C)c1NC(=O)N(C)C[C@@H]1OCCCC[C@H](C)Oc2ccc(NC(=O)C3CCCCC3)cc2C(=O)N([C@H](C)CO)C[C@@H]1C | 1.95% (inactive)

Row | Compound | inhibition
23 | C/C=C/c1ccc([C@H]2[C@@H](CO)N(C(=O)CN(C)C)C23CN(C(=O)C2CCCC2)C3)cc1 | -0.32% (inactive)
24 | O=C(C1CCC1)N1CC(=O)N2[C@H](C1)[C@@H](c1ccc(-c3ccccc3F)cc1)[C@@H]2CO | -0.661% (inactive)
25 | CN(C)Cc1cn(CC[C@H]2CC[C@@H](NS(=O)(=O)c3ccccc3)[C@H](CO)O2)nn1 | -0.48% (inactive)
26 | O=C(C[C@H]1CC[C@H]2[C@@H](COC[C@@H](O)CN2CC2CCCC2)O1)NCC1CC1 | -1.66% (inactive)
27 | Cc1nc(N2[C@H](CO)[C@H](c3ccccc3)[C@H]2CNCC2CCC2)sc1C | 2.07% (inactive)
28 | C[C@H](NC(=O)[C@@H]1[C@@H](CO)[C@@H]2Cn3c(ccc(-c4cccc(F)c4)c3=O)[C@@H]2N1C)c1ccccc1 | 5.74% (inactive)
29 | COC(=O)C[C@@H]1CC[C@H]2[C@H](COc3ccc(NC(=O)c4ccccc4F)cc3C(=O)N2C)O1 | 0.852% (inactive)
30 | COc1ccc2c3c(n(C)c2c1)[C@H](CO)N(C(=O)NC(C)C)CC31CCN(C(=O)NC(C)C)CC1 | -0.444% (inactive)
31 | O=C(CCN1CCCCC1)NCC[C@H]1CC[C@@H](NC(=O)C2CCOCC2)[C@H](CO)O1 | 3.14% (inactive)
32 | CN1C(=O)c2cc(NS(=O)(=O)CC(F)(F)F)ccc2OC[C@H]2O[C@@H](CC(=O)NCc3ccc(Cl)c(Cl)c3)CC[C@@H]21 | -2.14% (inactive)
33 | CC(C)NC(=O)N(C)C[C@@H]1Oc2ccc(N(C)C)cc2CC(=O)N([C@H](C)CO)C[C@@H]1C | 2.87% (inactive)
34 | CO[C@@H]1CN(C)C(=O)c2ccc(NC(=O)Nc3c(C)noc3C)cc2OC[C@@H](C)N(C(=O)Nc2cccc(Cl)c2)C[C@H]1C | -0.693% (inactive)
35 | COc1ccccc1S(=O)(=O)N[C@@H]1C=C[C@H](CC(=O)NCc2cccc(F)c2)O[C@H]1CO | 0.371% (inactive)
36 | Nc1nc(NCC(=O)O)nc(N2CCCCCC2)c1[N+](=O)[O-] | 4.98% (inactive)
37 | O=C1CN(C(=O)CN2C(=O)NC3(CCCCC3)C2=O)c2ccccc2N1 | -1.69% (inactive)
38 | CC(C)NC(=O)N[C@H]1CC[C@@H](CC(=O)NCc2ccc(Oc3ccccc3)cc2)O[C@@H]1CO | -0.517% (inactive)
39 | O=C(C[C@@H]1CC[C@@H]2[C@H](COC[C@H](O)CN2C(=O)c2ccncc2)O1)NCc1cc(F)cc(F)c1 | -4.11% (inactive)
40 | Cc1ccc(S(=O)(=O)CCC(=O)OCC(=O)NCCc2ccc(S(N)(=O)=O)cc2)cc1 | -0.437% (inactive)
41 | C/C=C/c1ccc(C2[C@H]3CNC[C@@H]2N3C(=O)Nc2cc(F)ccc2F)cc1 (stereo partly specified) | 0.659% (inactive) and 1.15% (inactive)
42 | O=C(OCC(=O)N1CCN(C(=O)c2ccco2)CC1)c1cccc(O)c1 | -0.23% (inactive)
43 | COc1ccc(NC(=O)N(C)C[C@H]2Oc3ccc(N(C)C)cc3C(=O)N([C@@H](C)CO)C[C@H]2C)cc1 | 3.18% (inactive)
44 | C[C@H]1CN([C@@H](C)CO)C(=O)c2cc(NS(=O)(=O)c3cccs3)ccc2O[C@@H]1CN(C)C(=O)Nc1ccccc1 | -2.47% (inactive)

Row | Compound | inhibition
45 | CNC(=O)C[C@H]1CC[C@@H]2[C@H](COc3ccc(NC(=O)Nc4ccc(F)c(F)c4)cc3C(=O)N2C)O1 | 0.113% (inactive)
46 | C[C@H](CO)N1C[C@H](C)[C@H](CN(C)C(=O)Nc2ccc(C(F)(F)F)cc2)Oc2ccc(NS(=O)(=O)c3cn(C)cn3)cc2CC1=O | 2.19% (inactive)
47 | O=C1CNC[C@H]2[C@@H](c3ccc(C4=CCCC4)cc3)[C@@H](CO)N12 | -1.67% (inactive)
48 | COc1ccc(CNC(=O)C[C@H]2C[C@@H]3c4cc(NC(=O)NC5CCCC5)ccc4O[C@@H]3[C@H](CO)O2)cc1 | 2.29% (inactive)
49 | Cc1ccc(S(=O)(=O)Nc2ccc3c(c2)C(=O)N([C@H](C)CO)C[C@@H](C)[C@@H](CN(C)S(C)(=O)=O)OCCCC[C@@H](C)O3)cc1 | 3.3% (inactive)
50 | C[C@@H]1CN([C@@H](C)CO)C(=O)c2cc(NC(=O)C3CCCCC3)ccc2O[C@@H](C)CCCCO[C@H]1CN(C)C(=O)CCC(F)(F)F | -1.11% (inactive)
51 | Cc1ccc(CCCOC(=O)C[N+]2(C)CCCCC2)cc1 | 30.8% (active)
52 | Cc1noc(C)c1NC(=O)Nc1ccc2c(c1)C(=O)N([C@H](C)CO)C[C@H](C)[C@@H](CN(C)S(C)(=O)=O)OCCCC[C@H](C)O2 | -4.94% (inactive)
53 | CN(c1ccccc1)S(=O)(=O)c1cc(C(=O)OCC(=O)N2CCN(C(=O)c3ccco3)CC2)ccc1Cl | 60.1% (active)
54 | COc1ccc(CC2c3cc(OC)c(OC)cc3CC[N+]2(C)CCC(=O)OCCCCCOC(=O)CC[N+]2(C)CCc3cc(OC)c(OC)cc3C2Cc2ccc(OC)c(OC)c2)cc1OC (stereo unspecified) | -5.26% (inactive)
55 | C[C@@H]1CCCCO[C@H](CN(C)C)[C@@H](C)CN([C@H](C)CO)C(=O)c2cc(N(C)C)ccc2O1 | -1.68% (inactive)
56 | O=C(c1ccc(F)cc1)N1CC(=O)N2[C@@H](CO)[C@@H](c3ccc(C#Cc4ccc(F)cc4)cc3)[C@@H]2C1 | -1.04% (inactive)
57 | CO[C@@H]1CC[C@@H]2CCOc3ccc(C#N)cc3C(=O)N(C)C[C@@H](OC)[C@@H](C)C(=O)N(C)C[C@H]1O2 | -4.56% (inactive)
58 | CCCC(=O)Nc1ccc2c(c1)OC[C@@H](C)N(CC1CCOCC1)C[C@H](C)[C@H](OC)CN(C)C2=O | 6.53% (inactive)
59 | CO[C@@H]1CN(C)C(=O)c2cc(NC(=O)C3CCOCC3)ccc2OC[C@H](C)N(Cc2cccnc2)C[C@H]1C | 0.791% (inactive)
60 | C[C@@H](NC(=O)C[C@H]1C[C@@H]2c3cc(NC(=O)C4CCC4)ccc3O[C@@H]2[C@@H](CO)O1)c1ccccc1 | -1.46% (inactive)
61 | Cc1nc2ccc(N)nc2nc1C | 31.2% (active)
62 | O=C(NCC1CC1)[C@@H]1[C@@H](CO)[C@@H]2Cn3c(ccc(C4=CCCC4)c3=O)[C@H]1N2CCC(F)(F)F | 6.29% (inactive)
63 | O=C(Nc1cccc([N+](=O)[O-])c1)Nn1cnnc1 | -4.32% (inactive)
64 | O=C(C[C@H]1CC[C@H]2[C@@H](COC[C@H](O)CN2S(=O)(=O)c2cccc(F)c2)O1)NC1CCC1 | -1.89% (inactive)
65 | O=C(Nc1ccccc1F)N1CC(=O)N2[C@@H](CO)[C@H](c3ccc(C#CC4CCCC4)cc3)[C@@H]2C1 | -1.61% (inactive)
66 | CCCc1cn(CC[C@@H]2CC[C@H](NS(=O)(=O)c3ccccc3Cl)[C@H](CO)O2)nn1 | 4.02% (inactive)
